# Screening data: PubChem, The Scripps Research Institute Molecular Screening Center
# Nox1 inh: inhibitors of human NADPH oxidase 1 (Nox1); inhibition, % at 6.7 µM; 0.81% of 16,000 active; Q9Y5S8; HT29 cells, luminol chemiluminescence ROS
# Target sequence (Q9Y5S8 whole entry, looked up): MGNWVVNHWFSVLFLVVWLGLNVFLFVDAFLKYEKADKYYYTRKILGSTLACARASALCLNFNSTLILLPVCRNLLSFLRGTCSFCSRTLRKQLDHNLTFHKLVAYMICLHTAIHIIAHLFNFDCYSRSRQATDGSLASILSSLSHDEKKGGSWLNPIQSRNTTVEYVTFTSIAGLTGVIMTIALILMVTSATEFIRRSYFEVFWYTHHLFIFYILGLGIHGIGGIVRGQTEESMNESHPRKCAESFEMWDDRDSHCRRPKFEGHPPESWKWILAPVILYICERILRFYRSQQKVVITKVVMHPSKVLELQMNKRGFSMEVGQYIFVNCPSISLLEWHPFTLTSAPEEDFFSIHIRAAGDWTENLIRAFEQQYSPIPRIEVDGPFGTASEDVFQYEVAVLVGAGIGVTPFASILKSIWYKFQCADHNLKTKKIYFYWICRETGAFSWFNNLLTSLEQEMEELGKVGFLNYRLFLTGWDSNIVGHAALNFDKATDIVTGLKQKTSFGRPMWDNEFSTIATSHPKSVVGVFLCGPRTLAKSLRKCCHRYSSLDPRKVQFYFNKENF
# luminol inh ctr: counter-screen for Nox1 inhibitors: inhibitors of luminol chemiluminescence; HRP/luminol/H2O2 chemiluminescence counterscreen; inhibition, % at 6.7 µM; 0.4% of 16,000 active; AID 1823, 2009; further: reference of the scale not given here
# NOTCH ag: agonists of NOTCH signaling. AID 434982, 2010. activation, % at 2.5 µM. 0.4% of 15,000 active. NOTCH signaling luciferase reporter cells, luminescence; in the data active means activation above about 2.2%
# PME-1 Maybridge: inhibitors of human PME-1 in Maybridge library; recombinant PME-1, FP-Rh probe fluorescence polarization; AID 2291, 2010; inhibition, % at 9 µM; 0.5% of 16,000 active; in the data active means inhibition above about 30%
# Active calls of the source: *; . = no result given. Shown are actives, neighbours in structure and some others; about 2.2% of the full set was active somewhere. Unless noted, no stated cut-off is given here; in the data, active means inhibition above about 75%; inactive means the rest.
SMILES,Nox1 inh,luminol inh ctr,NOTCH ag,PME-1 Maybridge
COc1cc(CCC(=O)NNC(=S)Nc2ccc(F)cc2)cc(OC)c1OC,12.6,91.5*,0.3,1.0
CC(C)(C)c1cc2nc(C(F)(F)F)cc(NNC(=O)Nc3ccc(OC(F)(F)F)cc3)n2n1,88.1*,7.1,0.5,-105.9
COc1ccc(C(=O)C=C(C)C)c(O)c1O,75.7*,40.6,0.2,2.4
COc1cc2ncnc(NNC(=O)c3cccs3)c2cc1OC,86.4*,1.8,-0.6,18.4
O=C(NN1CCOCC1)c1ccc(Oc2ccc(Cl)cc2)c([N+](=O)[O-])c1,-30.4,0.2,-0.2,2.8
Cc1cc(=O)n2c([nH]c3ccccc32)c1C#N,31.5,84.8*,0.2,20.1
CC1CN(c2ccc(NC(=S)NN)cc2)CC(C)O1 (stereo not drawn),101.7*,0.6,0.0,1.7
N#Cc1c(N)nc2[nH]c(=S)[nH]c(=O)c2c1-c1ccc([N+](=O)[O-])cc1,23.6,83.8*,-5.6,7.6
CC(=O)Nc1ccc(C(C)(C)C)cc1NC(=O)C(Cl)(Cl)Cl,-20.4,2.8,-0.6,-1.8
CSc1sc(C(=O)Sc2ccc(Cl)cc2)c2c1C=CCC2,8.7,-0.2,-1.6,3.6
O=C(Oc1cccc2[nH]ccc12)c1ccc(C(F)(F)F)cc1,79.5*,0.3,-0.6,2.8
Cc1ccc(NC(=O)Nc2ccc(OCc3ccccc3)cc2)cc1NS(C)(=O)=O,15.8,-15.8,.,3.7
Nc1ccc2c(c1)OCCCO2,-56.9,1.9,0.0,-4.2
Cc1noc(C)c1C(=O)NCc1c(F)cccc1Cl,-69.3,2.0,-0.5,-1.8
O=C(Nc1ccc(Cl)cc1Cl)c1cc([N+](=O)[O-])cc2c1-c1ccc([N+](=O)[O-])cc1C2=O,100.7*,-2.2,0.2,1.1
Cc1cc(Sc2nnc(C(F)(F)F)n2C)c([N+](=O)[O-])cc1[N+](=O)[O-],18.6,-3.4,-0.4,5.6
O=[N+]([O-])c1cnc(Sc2n[nH]c(-c3cccs3)n2)s1,47.2,-2.7,-0.6,7.0
C/C=C/C=N/NC(=O)N/N=C/C=C/C,5.3,-3.3,3.0*,3.4
Cc1c(COC(=O)Nc2ccc(Cl)cc2Cl)sc2ccccc12,-78.3,2.3,-0.8,-6.2
CCOC(=O)Cc1c(C(=O)OCC)[nH]c(C)c1C(=O)OCc1ccccc1,-73.7,-1.4,5.8*,7.2
Cc1cc(N/N=C/c2cccc(Cl)c2)nc2n[nH]c(N)c12,7.6,10.3,-0.1,4.8
CCOC(=O)C1CCN(c2ccc(C(C)=O)cc2NC(=S)Nc2cc(Cl)ccc2Cl)CC1,-27.3,1.8,5.9*,-3.6
CN(C)c1ccc(/C=N/NC2=NCCN2)cc1,-2.8,-22.5,-0.5,1.2
CC(C)(C)/C(=N/O)c1cccs1,-21.8,-1.9,-0.1,-3.3
O=C1CS/C(=C\C(=O)N2CCOCC2)N1,-5.8,77.8*,.,2.8
SMILES,Nox1 inh,luminol inh ctr,NOTCH ag,PME-1 Maybridge
CC(=NCc1ccc2c(c1)OCO2)c1ccccc1O,5.3,-7.5,2.4*,5.9
N#Cc1c(-c2ccncc2)[nH]c(=S)[nH]c1=O,-9.4,8.1,-0.9,0.9
CNC(=S)NNC(=O)c1ccccn1,86.9*,53.0,.,0.5
Cc1nn(-c2ccccc2)nc1CNS(=O)(=O)c1ccc(N2CCOCC2)nc1,-24.6,-3.4,-0.8,4.2
COc1ccc(CCNC(=O)c2cccs2)cc1OC,-9.5,-5.3,-0.7,4.4
Cc1noc(C)c1C(=O)Nc1ccc(N2CCOCC2)nc1N1CCOCC1,77.5*,3.5,-0.5,5.7
Cc1nn(-c2ccccc2)nc1CNC(=O)C1=Cc2ccccc2OC1,-3.8,-2.2,2.3*,-6.4
CSc1sc(C2=NNC(O)(C(F)(F)F)C2)c2c1C(=O)CCC2(C)C (stereo not drawn),31.8,-5.6,-1.5,35.7*
O=C(NCc1ccncc1)C(=O)Nc1ccc(Cl)cc1Cl,24.7,-4.4,-0.1,6.2
O=C1c2cccc3c([N+](=O)[O-])ccc(c23)C(=O)N1NCCO,-8.0,-1.3,-0.7,18.5
Cc1cc(S(=O)(=O)NNc2ncnc3cc(C(C)(C)C)sc23)c(C)cc1Cl,93.7*,-0.7,-0.1,-24.5
Cc1ccc(C(=O)NNc2ncnc3cc(C(C)(C)C)sc23)cc1,72.8,-2.3,-0.4,4.3
Cc1cc(C(=O)NNS(=O)(=O)c2cccc3cccnc23)nn1C(C)(C)C,-7.9,11.6,3.2*,4.4
O=C(COc1ccc(C2SCCS2)cc1)Nc1cc(Cl)cc(Cl)c1,2.2,3.0,-0.3,123.6*
CCn1c(-c2cc(-c3ccccc3)sc2N)n[nH]c1=S,97.7*,5.8,-0.6,9.7
CN(C)c1ccc(NC(=O)Nc2ccc(OCc3ccccc3)cc2)cc1,107.5*,-3.7,-0.2,2.0
COc1ccc(/C=N/OC(=O)c2cccs2)c(Cl)c1OC,-6.4,-2.7,-1.1,-0.3
O=C1c2cccc3c([N+](=O)[O-])ccc(c23)C(=O)N1Cc1cccnc1,-5.4,-4.2,-1.1,32.9*
N/C(N=Nc1ccccc1)=N\Nc1ccccc1,-40.2,-10.5,0.2,6.2
O=[N+]([O-])c1cccc(Cl)c1Oc1ccc(S(=O)(=O)N2CCOCC2)cc1,0.0,-2.4,-1.0,33.0*
COC(=S)SC/C(=N\O)c1ccc([N+](=O)[O-])cc1,23.8,-3.1,-1.6,1.5
Cc1c(C#N)c(=O)[nH]c2ccccc12,-37.1,2.2,-0.1,-2.3
COC(=O)c1cc(-c2ccc(S(=O)(=O)NCc3ccc4c(c3)OCO4)cc2)c(C(F)(F)F)s1,33.6,-6.0,-0.3,-21.2
O=C1CS/C(=C/C(=O)c2cccs2)N1,6.8,4.2,-0.1,0.1
CCC(C)(C)OC(=O)c1cc([N+](=O)[O-])cc2c1-c1ccc([N+](=O)[O-])cc1C2=O,54.3,1.3,-0.1,5.1
SMILES,Nox1 inh,luminol inh ctr,NOTCH ag,PME-1 Maybridge
CN(C)c1ccc(/C=N/Nc2c(Cl)cncc2Cl)cc1,102.4*,3.4,0.6,2.0
COc1cc(-c2nc(-c3ccccc3)c(-c3ccccc3)[nH]2)ccc1O,101.0*,-15.2,-0.5,1.2
CCOc1ccccc1Nc1n[nH]c(=S)s1,88.5*,5.8,-0.1,1.3
CN(NC=C(C#N)C#N)c1ccccc1[N+](=O)[O-],104.2*,-4.7,-0.3,5.6
O=C(COc1ccc(C2=NCCS2)cc1)Nc1ccc(Cl)cc1,-51.0,0.2,-0.2,-6.3
COc1ccc(-c2nc(-c3ccc(OS(=O)(=O)N(C)C)cc3)no2)cc1OC,-53.3,1.9,0.2,-5.0
CS(=O)(=O)CS(=O)(=O)NNc1ncc(C(F)(F)F)cc1Cl,69.8,2.0,-1.2,-1.1
Cc1nc(C(F)(F)F)c(C(=O)NNc2ncc(C(F)(F)F)cc2Cl)s1,85.3*,5.7,0.3,-1.2
CCn1c(CN2c3ccccc3Sc3ccccc32)n[nH]c1=S,25.6,16.3,0.5,14.2
Cn1c(Sc2ncnc(Sc3nnc(C(F)(F)F)n3C)c2[N+](=O)[O-])nnc1C(F)(F)F,37.1,101.2*,0.3,5.8
Cc1cc(=O)n2ncnc2n1CC(=O)NNC(=S)Nc1ccc(Cl)cc1Cl,7.5,75.1*,-0.4,1.2
CCOC(=O)Cc1c(C)[nH]c(C(=O)OCC)c1CC(=O)OCC,-67.8,-0.1,0.2,-0.9
O=C(Nc1cc2ccccc2cn1)c1cccc2c1OCCCO2,-20.6,-4.5,-0.4,-4.8
O=[N+]([O-])c1cc(Br)cnc1Sc1n[nH]c(-c2ccccc2)n1,35.4,99.5*,-0.2,3.9
